The values that follow come from PubChem BioAssay (NCI).

The structures appear in SMILES notation. This is part of a sample that, as a whole, favours compounds with a hit. Of some 83,000 tested, about 20% had one in any assay.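 Percent growth is the endpoint: 0 to 100 indicates growth inhibition (40 means 60% inhibition), 0 means no net growth, and negative values indicate cell death.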 Values without a mark were called inactive. Calls of active or inactive are those of the source. How the source made its calls: active means growth percent below 10; inactive means the rest.

Some test systems named below: NCI-H23 lung; NCI-H226 lung; NCI-H322M lung; HOP-62 NSCLC; NCI-H460 lung; NCI-H522 lung; A549/ATCC NSCLC; 786-0 renal; COLO 205 colon; DU-145 prostate; K-562 leukemia; MALME-3M melanoma; MDA-MB-231 breast; RXF 393 renal; SF-268 CNS; SF-295 CNS; SF-539 CNS; UACC-257 melanoma; M14 melanoma.
Experiment in all cases: NCI-60 one-dose screen, 48 h (100 = growth as untreated, 0 = no growth, -100 = all killed)
Details in all cases: 10 µM unless noted

Take `COc1ccc(CC2c3cc(OC)c(OC)cc3CC[N+]2(C)CCC(=O)OCCCCCOC(=O)CC[N+]2(C)CCc3cc(OC)c(OC)cc3C2Cc2ccc(OC)c(OC)c2)cc1OC` (stereo not drawn): the growth was 93.4% with NCI-H23 lung; 76.3% in the experiment on NCI-H226 lung; 90.9% with NCI-H322M lung; 100% in the experiment on HOP-62 NSCLC; 100% with NCI-H460 lung; 86.1% with NCI-H522 lung. Further, the growth in the experiment on A549/ATCC NSCLC is 101%; in the experiment with 786-0 renal, 103%; with COLO 205 colon it was 112%; with DU-145 prostate it was 99.8%; in the experiment with K-562 leukemia it was 111%; with MALME-3M melanoma it was 99.6%. Also, the growth with MDA-MB-231 breast is 92.2%; with RXF 393 renal, 91.5%; in the experiment with SF-268 CNS it was 87.6%; in the experiment with SF-295 CNS, 93.5%; with SF-539 CNS it was 100%; with UACC-257 melanoma it was 100%.

For the molecule `CCOC(=O)CCN(CCC(=O)OCC)c1ccccc1`, the growth in the experiment with NCI-H23 lung was 101%; in the experiment on NCI-H226 lung, 98.4%; in the experiment on NCI-H322M lung, 110%; in the experiment with HOP-62 NSCLC, 86%; in the experiment on NCI-H460 lung, 111%; in the experiment with NCI-H522 lung it was 89.8%. Further, the growth with A549/ATCC NSCLC was 99.6%; with 786-0 renal, 105%; in the experiment on COLO 205 colon it was 93.7%; in the experiment with DU-145 prostate, 111%; in the experiment on K-562 leukemia, 121%; with MALME-3M melanoma, 120%. Also, the growth in the experiment with MDA-MB-231 breast is 111%; with RXF 393 renal, 81.3%; in the experiment with SF-268 CNS it was 93.6%; in the experiment on SF-295 CNS, 107%; in the experiment on SF-539 CNS it was 92.4%; in the experiment on UACC-257 melanoma it was 96.4%. Also, the growth in the experiment on M14 melanoma is 86.6%.

On to `COc1cnc2c(c1)C(=O)c1c-2n(CCCN2CCN(C)CC2)c(=O)c2cc(Cl)ccc12`, for which the growth was 47.9% in the experiment with NCI-H23 lung; 30.4% in the experiment on NCI-H226 lung; 49.3% in the experiment on NCI-H322M lung; 20.5% in the experiment with HOP-62 NSCLC; 6.14% (active) with NCI-H460 lung; 11.7% in the experiment on NCI-H522 lung. The growth with A549/ATCC NSCLC was 37.7%; in the experiment on 786-0 renal, 21.3%; with COLO 205 colon it was 31.3%; in the experiment on DU-145 prostate, 33.1%; with K-562 leukemia, -76.1% (active); in the experiment with MALME-3M melanoma, 75.4%. For the same molecule, the growth in the experiment on MDA-MB-231 breast was 48.6%; in the experiment on RXF 393 renal, 46.9%; with SF-268 CNS it was 35.7%; in the experiment with SF-295 CNS it was 35.5%; in the experiment with SF-539 CNS, 14.7%; in the experiment with UACC-257 melanoma it was 14.1%.

As for `CCN(CC)c1ccc(/C=N/NC(=O)c2ccc(S(C)(=O)=O)cc2)c(O)c1`, the growth in the experiment on NCI-H23 lung is 32.8%; in the experiment on NCI-H226 lung it was 22.6%; with NCI-H322M lung it was 25%; in the experiment with HOP-62 NSCLC, 12.9%; with NCI-H460 lung, 3.28% (active); in the experiment on NCI-H522 lung, 9.91% (active). The growth was 12.5% in the experiment on A549/ATCC NSCLC; 15.4% in the experiment on 786-0 renal; 8.62% (active) in the experiment on COLO 205 colon; 24.5% with DU-145 prostate; 12.4% in the experiment on K-562 leukemia; 14% in the experiment on MALME-3M melanoma. Moreover, the growth was 43.2% in the experiment on MDA-MB-231 breast; 28.6% in the experiment with RXF 393 renal; 21.8% in the experiment on SF-268 CNS; 21.4% in the experiment with SF-295 CNS; 4.01% (active) in the experiment with SF-539 CNS; -11.5% (active) in the experiment on UACC-257 melanoma.

As for `Cc1cccc(/C=N/n2c(-c3ccc(Cl)cc3)nc3c(Br)cc(Br)cc3c2=O)c1`, the growth in the experiment on NCI-H23 lung is 29.2%; in the experiment on NCI-H226 lung, 37.9%; in the experiment on NCI-H322M lung, 53.8%; with HOP-62 NSCLC, 33.8%; in the experiment with NCI-H460 lung, 29.1%; with NCI-H522 lung, 38.1%. Moreover, the growth with A549/ATCC NSCLC was 31.4%; in the experiment with 786-0 renal, 51.9%; with COLO 205 colon, 46.8%; with DU-145 prostate it was 66.2%; in the experiment on K-562 leukemia it was 65.7%; in the experiment on MALME-3M melanoma, 70%. The growth in the experiment on MDA-MB-231 breast is 44.9%; in the experiment on RXF 393 renal it was 61.3%; with SF-268 CNS, 69.9%; in the experiment on SF-295 CNS, 35.4%; in the experiment with SF-539 CNS, 70%; in the experiment with UACC-257 melanoma it was 76.3%. For the same molecule, the growth in the experiment with M14 melanoma is 60.4%.

For the molecule `Cc1cc(O)ccc1Sc1ccccc1[N+](=O)[O-]`, the growth in the experiment with NCI-H23 lung is 86.2%; in the experiment on NCI-H226 lung, 97.2%; in the experiment with NCI-H322M lung, 110%; in the experiment with HOP-62 NSCLC, 92.2%; in the experiment with NCI-H460 lung, 96.4%; in the experiment on NCI-H522 lung it was 75.9%. In addition, the growth in the experiment with A549/ATCC NSCLC is 84.9%; in the experiment with 786-0 renal, 107%; with COLO 205 colon, 108%; in the experiment on DU-145 prostate, 96%; with K-562 leukemia, 101%; in the experiment with MALME-3M melanoma it was 79.6%. Further, the growth in the experiment with MDA-MB-231 breast was 106%; with RXF 393 renal, 106%; in the experiment on SF-268 CNS it was 98.4%; in the experiment with SF-295 CNS, 90.1%; with SF-539 CNS, 102%; in the experiment with UACC-257 melanoma, 88.1%. For the same molecule, the growth in the experiment on M14 melanoma was 88.9%.

As for `COc1cnc2c(c1)C(=O)c1c-2n(CCCN2CCCC2)c(=O)c2cc(Cl)ccc12`, the growth with NCI-H23 lung was 32.5%; with NCI-H226 lung, 6.56% (active); in the experiment with NCI-H322M lung it was 46.6%; in the experiment on HOP-62 NSCLC, 16.2%; in the experiment on NCI-H460 lung it was -12.9% (active); in the experiment on NCI-H522 lung, 4.02% (active). Further, the growth with A549/ATCC NSCLC is 25.3%; in the experiment on 786-0 renal, -73.1% (active); in the experiment with COLO 205 colon, 10.4%; with DU-145 prostate, 36%; in the experiment with K-562 leukemia, -72% (active); with MALME-3M melanoma it was 70.3%. In addition, the growth is 62.4% in the experiment on MDA-MB-231 breast; 30% in the experiment with RXF 393 renal; 39.2% with SF-268 CNS; 23% in the experiment on SF-295 CNS; 4.9% (active) in the experiment on SF-539 CNS; 63.6% with UACC-257 melanoma. Besides, in the experiment on M14 melanoma, the growth was 37.3%.

As to `CC(=O)c1ccc(N2C(=O)c3ccc(Oc4ccccc4)cc3C2=O)cc1`, the growth with NCI-H23 lung was 101%; in the experiment with NCI-H226 lung, 98.8%; in the experiment on NCI-H322M lung, 106%; in the experiment on HOP-62 NSCLC, 99.9%; in the experiment with NCI-H460 lung, 105%; in the experiment on NCI-H522 lung, 93.1%. The growth in the experiment on A549/ATCC NSCLC was 109%; in the experiment on 786-0 renal it was 108%; in the experiment with COLO 205 colon it was 116%; in the experiment on DU-145 prostate, 103%; in the experiment on K-562 leukemia, 119%; in the experiment with MALME-3M melanoma, 106%. The growth with MDA-MB-231 breast was 113%; with RXF 393 renal, 112%; in the experiment with SF-268 CNS, 100%; in the experiment with SF-295 CNS it was 81.1%; in the experiment with SF-539 CNS, 107%; with UACC-257 melanoma, 118%.
